The list is not random: actives were taken first. Their share in the collection is about 1.8%.
MazF activator: MazEF (E. coli) toxin RNase activation; FAM/BHQ RNA-DNA oligo cleavage fluorescence, 5 h; P0AE70; activation, % at 20 µM; 350,000 compounds, 0.32% hits; in the data active means activation above about 50%
Target sequence (P0AE70 whole entry, looked up): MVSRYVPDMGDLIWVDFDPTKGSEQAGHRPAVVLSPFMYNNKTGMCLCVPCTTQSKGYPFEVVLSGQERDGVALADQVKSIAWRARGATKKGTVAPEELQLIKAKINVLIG
Yp Topo-I inh: Y. pestis Topo-I inhibition via cleavage products; Y. pestis Topo-I cleavage product accumulation, plate reader; activity, % at 10 µM; 360,000 compounds, 0.064% hits; AID 504884; in the data active means activity above about 50%, passing the limit was not always enough
BH1578 lux ind: quorum light induction in luxS cqsA deficient V. cholerae; V. cholerae BH1578 lux reporter, luminescence, 6 h; activation, % at 18.7 µM; 350,000 compounds, 0.16% hits; AID 588436; in the data active means activation mostly above about 9.7%, no sharp cut-off
VHR inh abs: blocks human VHR1 dual specificity phosphatase; AID 1654; inhibition, % at 13.3 µM; P51452; 290,000 compounds, 0.52% hits; recombinant VHR phosphatase, pNPP absorbance; in the data active means inhibition above about 50%
Target sequence (P51452 whole entry, looked up): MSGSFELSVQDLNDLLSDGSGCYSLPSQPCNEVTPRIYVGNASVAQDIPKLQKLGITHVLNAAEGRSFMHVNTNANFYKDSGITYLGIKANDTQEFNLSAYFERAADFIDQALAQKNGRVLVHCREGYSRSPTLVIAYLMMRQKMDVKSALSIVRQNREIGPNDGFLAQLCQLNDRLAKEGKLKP
PrPC TRFRET: inhibitors of human cell surface prion protein PrPC | P04156 | 370,000 compounds, 0.43% hits | TR-FRET read-out | inhibition, % at 13.8 µM; in the data active means inhibition above about 24%
CCHF vOTU inh: blocks the CCHF virus ovarian tumor domain protease | 370,000 compounds, 0.55% hits | CCHFV vOTU protease, Pep-AMC fluorescence | inhibition, % at 11.5 µM; in the data active means inhibition above about 30%
Hits are given with their value.

Results for CC(C)(C)OC(=O)N1c2ccccc2[C@]2(N3CCCC3)C[C@H](C(=O)O)N(C(=O)OC(C)(C)C)[C@H]12 ?
PrPC TRFRET: inactive; CCHF vOTU inh: inactive

Results for COc1ccc(NC(=O)c2ccc(N3C(=O)C4CC=C(Cl)CC4C3=O)cc2)cc1 (centres undefined) ?
MazF activator: inactive; Yp Topo-I inh: inactive; BH1578 lux ind: inactive; VHR inh abs: 56; PrPC TRFRET: inactive; CCHF vOTU inh: inactive

Results for COc1ccc(CCNC(=O)c2cc(-c3ccncc3)nc3c(Cl)cccc23)cc1OC ?
MazF activator: inactive; Yp Topo-I inh: inactive; BH1578 lux ind: inactive; VHR inh abs: 53; PrPC TRFRET: inactive; CCHF vOTU inh: inactive

Results for Cc1ccc(NC(=S)NCc2ccc(Cl)cc2)c(OC(F)F)c1 ?
MazF activator: inactive; Yp Topo-I inh: inactive; BH1578 lux ind: inactive; VHR inh abs: inactive; PrPC TRFRET: inactive; CCHF vOTU inh: inactive

What do the screens show for `CCCCn1c(N)c(-c2nc3ccccc3o2)c2c([N+](=O)[O-])nn(C)c(=O)c21`?
MazF activator: inactive; Yp Topo-I inh: inactive; BH1578 lux ind: inactive; VHR inh abs: 55; PrPC TRFRET: inactive; CCHF vOTU inh: inactive

What do the screens show for `Cc1nc(NC(=O)c2ccc(-c3cc4ccccc4oc3=O)cc2)ccc1Br`?
MazF activator: inactive; Yp Topo-I inh: inactive; BH1578 lux ind: inactive; VHR inh abs: inactive; PrPC TRFRET: inactive; CCHF vOTU inh: inactive

How did C=CCn1c(SCC(=O)N2CCOCC2)nc2sc3c(c2c1=O)CCCC3 do in these assays?
MazF activator: inactive; Yp Topo-I inh: inactive; BH1578 lux ind: inactive; VHR inh abs: inactive; PrPC TRFRET: inactive; CCHF vOTU inh: inactive

What do the screens show for `Cc1ccc(CNC(=O)CSc2c3c(nc4cc(Cl)ccc24)CCCC3)o1`?
MazF activator: inactive; Yp Topo-I inh: inactive; BH1578 lux ind: 26; VHR inh abs: inactive; PrPC TRFRET: inactive; CCHF vOTU inh: inactive

How did NNC(=O)c1sc(-c2ccc(Cl)cc2)cc1N do in these assays?
MazF activator: inactive; Yp Topo-I inh: inactive; BH1578 lux ind: inactive; VHR inh abs: 51; PrPC TRFRET: inactive; CCHF vOTU inh: inactive

Results for O=C1NC(Cc2ccccc2)c2nc3ccccc3c(=O)n2-c2cc3ccccc3cc21 (centres undefined) ?
MazF activator: inactive; Yp Topo-I inh: 51.0; BH1578 lux ind: inactive; PrPC TRFRET: inactive; CCHF vOTU inh: inactive

What do the screens show for `N#C/C(=C/c1ccc(N2CCOCC2)o1)c1nc2ccccc2[nH]1`?
MazF activator: 428; Yp Topo-I inh: inactive; BH1578 lux ind: inactive; VHR inh abs: 53; PrPC TRFRET: inactive; CCHF vOTU inh: inactive

Results for O=C(Nc1cccc(C(F)(F)F)c1)c1cccc2c(-c3cccnc3)coc12 ?
Yp Topo-I inh: inactive; BH1578 lux ind: inactive

How did O=C(NCc1ccc(C(=O)N2CCCN(Cc3ccccc3)CC2)cc1)c1cccc(Br)c1 do in these assays?
PrPC TRFRET: inactive; CCHF vOTU inh: inactive

What do the screens show for `CC(=O)NN1C(=O)c2ccc3c4c(ccc(c24)C1=O)C(=O)N(NC(C)=O)C3=O`?
MazF activator: 69; Yp Topo-I inh: inactive; BH1578 lux ind: inactive; VHR inh abs: inactive; PrPC TRFRET: inactive; CCHF vOTU inh: inactive

How did CN(C)c1ccc(NC(=S)OC2CCC23CCC(c2ccccc2)CC3)cc1 (centres undefined) do in these assays?
PrPC TRFRET: inactive; CCHF vOTU inh: inactive

How did COc1ccc(CNC(=O)C2CCN(C(=O)N3CCOc4ccc(C)cc43)CC2)cc1 do in these assays?
MazF activator: inactive; Yp Topo-I inh: inactive; VHR inh abs: 50.8; PrPC TRFRET: inactive; CCHF vOTU inh: inactive

What do the screens show for `Cc1c(N2C(=O)SC(CC(=O)O)C2=O)c(=O)n(-c2ccccc2)n1C` (centres undefined)?
MazF activator: inactive; Yp Topo-I inh: inactive; BH1578 lux ind: 36.3; VHR inh abs: inactive; PrPC TRFRET: inactive; CCHF vOTU inh: inactive

Results for N=C1/C(=C/c2cccn2-c2ccc([N+](=O)[O-])cc2)C(=O)N=C2SC=CN12 ?
MazF activator: inactive; Yp Topo-I inh: inactive; BH1578 lux ind: inactive; VHR inh abs: inactive; PrPC TRFRET: inactive; CCHF vOTU inh: inactive

What do the screens show for `COc1ccc(C2CC(c3ccccc3)=NN2C(=O)COC(=O)c2nc3nc(C)cc(C)n3n2)cc1` (centres undefined)?
MazF activator: inactive; Yp Topo-I inh: inactive; BH1578 lux ind: inactive; VHR inh abs: inactive; PrPC TRFRET: inactive; CCHF vOTU inh: inactive

What do the screens show for `Cc1cc(C(=O)CSc2nc(N)cc(=O)[nH]2)c(C)n1CC1CCCO1` (centres undefined)?
MazF activator: inactive; Yp Topo-I inh: inactive; BH1578 lux ind: inactive; PrPC TRFRET: inactive; CCHF vOTU inh: inactive

What do the screens show for `COc1cc(CNc2ccc3[nH]c(=O)[nH]c3c2)ccc1OCc1ccccc1F`?
MazF activator: inactive; Yp Topo-I inh: inactive; BH1578 lux ind: inactive; VHR inh abs: inactive; PrPC TRFRET: inactive; CCHF vOTU inh: inactive

Results for COC(=O)c1ccccc1NC(=O)C1CCCC1 ?
MazF activator: inactive; Yp Topo-I inh: inactive; BH1578 lux ind: inactive; VHR inh abs: inactive; PrPC TRFRET: inactive; CCHF vOTU inh: inactive

Results for CCC(C(=O)NCC1CCCO1)N(C(=O)CNS(=O)(=O)c1ccccc1)c1ccc(F)cc1 (centres undefined) ?
MazF activator: inactive; Yp Topo-I inh: inactive; BH1578 lux ind: inactive; VHR inh abs: inactive; PrPC TRFRET: inactive; CCHF vOTU inh: inactive

Results for CCCn1c(SCC(=O)Nc2nc3ccccc3s2)nc2c1c(=O)n(C)c(=O)n2C ?
MazF activator: 67; Yp Topo-I inh: inactive; BH1578 lux ind: inactive; VHR inh abs: inactive; PrPC TRFRET: inactive; CCHF vOTU inh: inactive

What do the screens show for `O=c1[nH]c(O)c(/C=C2\C=Nc3ccc(OCc4ccccc4)cc32)c(=O)[nH]1`?
MazF activator: 846.7; Yp Topo-I inh: inactive; BH1578 lux ind: inactive; VHR inh abs: inactive; PrPC TRFRET: inactive; CCHF vOTU inh: inactive

What do the screens show for `CCN(CC)S(=O)(=O)c1ccc(N=Nc2c(C)[nH]n(C(N)=S)c2=O)cc1`?
MazF activator: inactive; Yp Topo-I inh: inactive; BH1578 lux ind: inactive; VHR inh abs: inactive; PrPC TRFRET: inactive; CCHF vOTU inh: 31

Results for Cc1csc(CN(C)C(=O)C2CCC(=O)N(CCN(C)C)C2)n1 (centres undefined) ?
MazF activator: inactive; Yp Topo-I inh: inactive; BH1578 lux ind: inactive; VHR inh abs: 59.8; PrPC TRFRET: inactive; CCHF vOTU inh: inactive

What do the screens show for `Cc1ccc(CC(=O)Nc2nccs2)cc1C`?
MazF activator: inactive; Yp Topo-I inh: inactive; BH1578 lux ind: inactive; VHR inh abs: 58; PrPC TRFRET: inactive; CCHF vOTU inh: inactive

What do the screens show for `O=C(Nc1c(-c2ccc(C(F)(F)F)cc2)nc2ncccn12)c1ccc(F)cc1`?
PrPC TRFRET: inactive; CCHF vOTU inh: inactive

How did CCCCCCCCCCOC(=O)NC1CCS(=O)(=O)C1 (centres undefined) do in these assays?
MazF activator: inactive; Yp Topo-I inh: inactive; BH1578 lux ind: inactive; VHR inh abs: inactive; PrPC TRFRET: inactive; CCHF vOTU inh: inactive

How did Cc1cc(C=C2C(=O)c3ccccc3C2=O)c(C)n1-c1ccc(Cl)cc1 do in these assays?
MazF activator: inactive; Yp Topo-I inh: inactive; BH1578 lux ind: inactive; VHR inh abs: inactive; PrPC TRFRET: inactive; CCHF vOTU inh: inactive

How did O=C(NCCCN1CCCC1=O)C(=O)NCC1OCCN1S(=O)(=O)c1cc(F)ccc1F (centres undefined) do in these assays?
MazF activator: inactive; Yp Topo-I inh: inactive; BH1578 lux ind: inactive; PrPC TRFRET: inactive; CCHF vOTU inh: inactive

How did CCCNC(=O)Cn1c(=O)/c(=C/c2ccc(-c3cccc([N+](=O)[O-])c3)o2)s/c1=C\C(=O)C(C)(C)C do in these assays?
MazF activator: 54; Yp Topo-I inh: inactive; BH1578 lux ind: inactive; PrPC TRFRET: inactive; CCHF vOTU inh: inactive
